# Test results: PubChem BioAssay (NCATS)
# Several values for one entry are separate records, joined by “and”; a condition that tells them apart may be missing. Equal entries are not always repeated. Results filed as inconclusive are left out. Unmarked numbers belong to inactive results. Activity calls are given as the source filed them. Calls follow the shape of the dose curve; as a rule, active = well fitted curve in the direction sought with a large enough effect; inconclusive = small, poorly fitted or top-dose-only effect, or another doubt; inactive = no such curve, though single readings can be large; an effect the other way counts as inactive or inconclusive.
# Legend:
# [1] = Viability qHTS for spleen associated tyrosine kinase inhibitor (SYKi) naive MV4-11 cells (AID 1963823); also: nearly all actives have a fitted effect of over 40% in size
# Method in brief: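 Seeding of 500 SYKi-naive MV4-11 cells per well onto pre-dispensed compounds preceded a 72 hr incubation at 37 C. Luminescent CellTiter-Glo signal, read after 10 min at room temperature, reflected viable cells.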
# [2] = Viability qHTS for spleen associated tyrosine kinase inhibitor (SYKi) drug resistant MV4-11 cells (AID 1963824); also: nearly all actives have a fitted effect of over 35% in size
# Method in brief: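 SYK-inhibitor-resistant MV4-11 AML cells were seeded at 500 per well onto compound and cultured 72 hours (37 °C, 5% CO2). CellTiter-Glo was then added, and after 10 min at room temperature, luminescence gave viability.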
# [3] = Quantitative highthroughput screen to assess conditional lethalithy of NOMO1 cells grown in RPMI1640 with dialyzed fetal bovine serum (RPMI+ds) (AID 1963877); also: nearly all actives have a fitted effect of over 30% in size;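 as to Viability: series mostly up to about 46 µM; 100% = DMSO control wells and 0% = empty wells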
# Method in brief: (§1)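 Each medium arm—HPLM with 10% dialyzed FBS, or RPMI1640 with 5 mM glucose and 10% untreated or dialyzed FBS—was screened against an 11-point, 3-fold compound titration for 48 h at 37 °C, with CellTiter-Glo luminescence as endpoint.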
# [4] = Quantitative highthroughput screen to assess conditional lethalithy of NOMO1 cells grown in RPMI1640 with untreated serum (RPMI+s) (AID 1963876); also: nearly all actives have a fitted effect of over 35% in size;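 as to Viability: 100% = DMSO wells and 0% = empty wells without cells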
# Method in brief: as §1
# [5] = Quantitative highthroughput screen to assess conditional lethalithy of SEM cells grown in RPMI1640 with dialyzed fetal bovine serum (RPMI+ds) (AID 1963884); also: nearly all actives have a fitted effect of over 35% in size;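 as to Viability: series mostly up to about 46 µM; 100% = DMSO control wells and 0% = empty wells without cells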
# Method in brief: as §1
# [6] = Cellular viability qHTS for adrenocortical cancer (ACC) cell line SW-13 (AID 1963989); settings: SW-13 ACC cells viability, CellTiter-Glo, 48 h; activity (max response): hits give low values; also: nearly all actives have a fitted effect of over 65% in size;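 as to activity (max response): cells grown in serum-free medium with ITS supplement; % is scaled to controls: 0 for no effect and ±100 for the full control effect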
# Method in brief: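 Here, serum-free SW-13 cultures were dosed up to 46 uM. Following 48 h, ATP-dependent luminescence (CellTiter-Glo) reported viable cells, and logistic modeling produced IC50 values.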
# [7] = Quantitative highthroughput screen to assess conditional lethalithy of P12 Ichikawa cells grown in Human Plasma-Like Medium with dialyzed fetal bovine serum (HPLM+ds) (AID 1963879); settings: Potency: viability; also: nearly all actives have a fitted effect of over 35% in size; as to Viability: series mostly up to about 46 µM
# Method in brief: as §1
# [8] = Quantitative highthroughput screen to assess conditional lethalithy of P12 Ichikawa cells grown in RPMI1640 with dialyzed fetal bovine serum (RPMI+ds) (AID 1963880); settings: Potency: P12-Ichikawa viability; also: nearly all actives have a fitted effect of over 35% in size;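 as to Viability: 100% = DMSO wells and 0% = empty wells on each plate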
# Method in brief: as §1
# [9] = Quantitative highthroughput screen to assess conditional lethalithy of P12 Ichikawa cells grown in RPMI1640 with untreated serum (RPMI+s) (AID 1963881); settings: Potency: viability; also: nearly all actives have a fitted effect of over 35% in size;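 as to Viability: series mostly up to about 46 µM; 100% = DMSO wells and 0% = empty wells without cells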
# Method in brief: as §1
# [10] = Quantitative highthroughput screen to assess conditional lethalithy of SEM cells grown in RPMI1640 with unreated serum (RPMI+s) (AID 1963883); also: nearly all actives have a fitted effect of over 35% in size;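 as to Viability: 100% = DMSO wells and 0% = empty wells without cells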
# Method in brief: as §1
# [11] = Cellular viability qHTS for adrenocortical cancer (ACC) cell line NCI-H295R (AID 1963990); also: nearly all actives have a fitted effect of over 60% in size;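 as to activity change, negative = viability loss: 0% = DMSO only wells and -100% = full killing with cytotoxic reference compound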
# Method in brief: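 Viability of NCI-H295R after 48 h of treatment (final up to 46 uM) measured through cellular ATP luminescence.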
# [12] = Quantitative highthroughput screen to assess conditional lethalithy of NOMO1 cells grown in Human Plasma-Like Medium with dialyzed fetal bovine serum (HPLM+ds) (AID 1963878); also: nearly all actives have a fitted effect of over 35% in size;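 as to Viability: 100% = DMSO wells and 0% = empty wells on each plate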
# Method in brief: as §1
# [13] = Quantitative highthroughput screen to assess conditional lethalithy of SEM cells grown in Human Plasma-Like Medium with dialyzed fetal bovine serum (HPLM+ds) (AID 1963882); also: nearly all actives have a fitted effect of over 35% in size; as to Viability: series mostly up to about 46 µM
# Method in brief: as §1
# Potency is read from the fitted curve at half-maximal effect.
compound,measurement,setting,value
NC(=O)N1CCC(CC(=O)N2CCC([C@H]3c4ncc(Br)cc4CCc4cc(Cl)cc(Br)c43)CC2)CC1,Potency,[1],5.9 µM (active)
same,Potency,[2],4.17 µM (active)
same,Potency,[3],inactive
COc1cc2ncn(-c3cc(OCc4ccccc4C(F)(F)F)c(C(N)=O)s3)c2cc1OC,Potency,[1],355 nM (active) and 662 nM (active)
same,Potency,[2],282 nM (active) and 263 nM (active)
same,Potency,[4],2.64 µM (active)
same,Potency,[5],2.64 µM (active)
same,Potency,[6],1.26 µM (active)
Cc1cc(C(=O)N2CCN(c3cccc(Cl)c3)CC2)n(-c2ccccc2)n1,Potency,[1],1.46 µM (active)
same,Potency,[2],1.46 µM (active)
same,Potency,[4],7.43 µM (active)
same,Potency,[7],1.48 µM (active)
same,Potency,[8],2.96 µM (active)
same,Potency,[9],3.32 µM (active)
same,Potency,[10],2.64 µM (active)
same,Potency,[5],1.87 µM (active)
same,Potency,[6],0.355 µM (active)
same,Potency,[11],0.447 µM (active)
OC[C@@H](O)[C@@H](O)[C@H](O)[C@@H](O)CO,Potency,[1],inactive
same,Potency,[2],inactive
same,Potency,[3],inactive
same,Potency,[12],inactive
same,Potency,[7],inactive
same,Potency,[8],inactive
same,Potency,[9],inactive
same,Potency,[13],inactive
same,Potency,[10],inactive
same,Potency,[5],inactive
same,activity (max response),[6],3.97%
O=C1CCc2ccc(OCCCCN3CCN(c4cccc(Cl)c4Cl)CC3)cc2N1,Potency,[1],10.5 µM (active)
same,Potency,[2],9.34 µM (active)
same,Potency,[3],inactive
same,Potency,[12],inactive
same,Potency,[7],inactive
same,Potency,[8],inactive
same,Potency,[9],inactive
same,Potency,[13],inactive
same,Potency,[10],inactive
Cc1ncc(-c2ccnc(Nc3ccc(S(C)(=O)=O)cc3)n2)n1C(C)C,Potency,[1],1.3 µM (active) and 1.66 µM (active)
same,Potency,[2],920 nM (active) and 934 nM (active)
same,Potency,[3],5.9 µM (active)
same,Potency,[12],7.43 µM (active)
same,Potency,[7],20.9 µM (active)
same,Potency,[8],13.2 µM (active)
same,Potency,[9],13.2 µM (active)
same,Potency,[13],3.72 µM (active)
same,Potency,[10],3.32 µM (active)
same,Potency,[5],5.26 µM (active)
same,Potency,[6],8.91 µM (active)
same,Potency,[11],7.08 µM (active)
CC(C)(S)[C@@H](N)C(=O)O,viability (% of control),[1],88.9% [at 4.97 µM]
same,"viability, % of control",[2],89% [at 4.97 µM]
same,Potency,[4],inactive
same,Potency,[7],inactive
same,Potency,[8],inactive
same,Potency,[9],inactive
same,activity (max response),[6],0.215%
same,"activity change, negative = viability loss",[11],-1.21% [at 3.81 µM]
CN1CCN(c2ncc(-c3cc(Cl)cc(Cl)c3Cl)c(N)n2)CC1,Potency,[1],16.6 µM (active)
same,Potency,[2],16.6 µM (active)
same,Potency,[4],0.332 µM (active)
same,Potency,[8],3.72 µM (active)
same,Potency,[13],inactive
same,Potency,[10],inactive
same,Potency,[5],inactive
same,Potency,[11],22.4 µM (active)
CC(C)Nc1cc(-c2c[nH]c(C(=O)N[C@H](CO)c3cccc(Cl)c3)c2)c(Cl)cn1,Potency,[1],2.91 µM (active) and 2.09 µM (active)
same,Potency,[2],1.64 µM (active) and 2.63 µM (active)
same,Potency,[4],14.8 µM (active)
same,Potency,[13],20.9 µM (active)
same,Potency,[10],18.6 µM (active)
same,Potency,[5],16.6 µM (active)
same,Potency,[6],15.8 µM (active)
same,Potency,[11],8.91 µM (active)
Cc1cnc(C(=O)NCCc2ccc(S(=O)(=O)NC(=O)NC3CCCCC3)cc2)cn1,Potency,[1],inactive
same,Potency,[2],inactive
same,Potency,[4],inactive
same,Potency,[13],inactive
same,Potency,[10],inactive
same,activity (max response),[6],-1.95% and -7.3%
same,Potency,[11],inactive
O=C(NC[C@H](O)CO)c1ccncc1Nc1ccc(I)cc1F,Potency,[1],0.235 µM (active)
same,Potency,[2],0.166 µM (active)
same,Potency,[4],0.469 µM (active)
same,Potency,[7],inactive
same,Potency,[11],31.6 µM (active)
C[C@@H]1COCCN1c1cc(C2(S(C)(=N)=O)CC2)nc(-c2ccnc3[nH]ccc23)n1 (stereo not given in full),Potency,[1],1.48 µM (active)
same,Potency,[2],1.18 µM (active) and 2.59 µM (active)
same,Potency,[3],2.95 µM (active)
same,Potency,[12],1.17 µM (active)
same,Potency,[7],4.17 µM (active)
same,Potency,[8],2.95 µM (active)
same,Potency,[9],4.67 µM (active)
NC1CCC(N[C@@H]2C[C@H]2c2ccccc2)CC1 (stereo not given in full),Potency,[1],inactive
same,Potency,[2],inactive
same,Potency,[3],inactive
same,Potency,[12],inactive
same,Potency,[7],inactive
same,Potency,[8],inactive
same,Potency,[9],inactive
same,Potency,[13],inactive
same,Potency,[10],inactive
same,Potency,[5],inactive
same,activity (max response),[6],-23.4%
CN1CCC(=C2c3ccccc3CCc3sccc32)CC1,Potency,[1],14.8 µM (active)
same,Potency,[2],18.6 µM (active)
same,Potency,[4],inactive
same,Potency,[7],inactive
same,Potency,[9],inactive
same,Potency,[10],inactive
COc1ccc(-n2nc(C(N)=O)c3c2C(=O)N(c2ccc(N4CCCCC4=O)cc2)CC3)cc1,Potency,[1],inactive
same,Potency,[2],inactive
same,Potency,[4],0.118 µM (active)
same,Potency,[7],2.64 µM (active)
same,Potency,[8],2.96 µM (active)
same,Potency,[9],2.64 µM (active)
same,Potency,[13],inactive
same,activity (max response),[6],-9.7%
same,Potency,[11],inactive
CC(C)(O)c1cc2nc(-c3cnc(N)nc3)nc(N3CCOCC3)c2s1,Potency,[1],0.58 µM (active)
same,Potency,[2],1.16 µM (active)
same,Potency,[4],1.87 µM (active)
same,Potency,[7],0.935 µM (active)
same,Potency,[6],1.26 µM (active)
same,Potency,[11],1 µM (active)
